Measurements taken from article PMC7862700, “An all-to-all approach to the identification of sequence-specific readers for epigenetic DNA modifications on cytosine”.

Assays:
Assay in all cases: DAPPL (digital affinity profiling via proximity ligation, sequencing); 10 mM Tris-HCl pH 7.5, 50 mM NaCl, 1 mM DTT, 4% glycerol, room temperature, 30 min; GST-TFs on glutathione beads, 16-mer random dsDNA library, 0.1% formaldehyde crosslink after washing; high values mean tight binding
Conditions in all cases: protein: recombinant; tags: N-terminal GST; dsDNA, one strand shown
FLI1 = molecular target: T1, FLI1 (Homo sapiens, UniProt Q01543 1-452)
T1 sequence: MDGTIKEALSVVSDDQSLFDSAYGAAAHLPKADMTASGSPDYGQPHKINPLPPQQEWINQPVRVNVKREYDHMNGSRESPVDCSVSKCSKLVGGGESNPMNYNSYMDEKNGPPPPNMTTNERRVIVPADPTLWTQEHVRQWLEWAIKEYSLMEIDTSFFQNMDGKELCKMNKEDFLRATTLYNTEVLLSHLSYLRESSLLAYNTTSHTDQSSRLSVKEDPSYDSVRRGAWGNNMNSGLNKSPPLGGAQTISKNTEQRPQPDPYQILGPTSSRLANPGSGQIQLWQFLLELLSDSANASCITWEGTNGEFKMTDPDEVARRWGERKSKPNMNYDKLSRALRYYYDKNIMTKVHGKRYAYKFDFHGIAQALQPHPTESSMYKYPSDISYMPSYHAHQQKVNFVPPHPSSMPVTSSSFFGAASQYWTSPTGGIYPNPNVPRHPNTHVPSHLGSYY
Procedure, shortened: (§1)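 Pools were built from human transcription factors expressed in yeast as GST fusions, captured on glutathione beads and DNA-barcoded, along with a tag-only sample. Incubation with 200 nmole of a 16-mer random double-stranded DNA library lasted 30 min at room temperature in Tris/NaCl/DTT/glycerol buffer, and was followed by washing, 0.1% formaldehyde crosslinking, proximity ligation, PCR amplification and Illumina NextSeq500 sequencing. Binding signal is the quotient of each hexamer's read frequency for a factor and its frequency for the tag-only sample.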

ELK1 = molecular target: T2, ELK1 (Homo sapiens, UniProt P19419 1-428)
T2 sequence: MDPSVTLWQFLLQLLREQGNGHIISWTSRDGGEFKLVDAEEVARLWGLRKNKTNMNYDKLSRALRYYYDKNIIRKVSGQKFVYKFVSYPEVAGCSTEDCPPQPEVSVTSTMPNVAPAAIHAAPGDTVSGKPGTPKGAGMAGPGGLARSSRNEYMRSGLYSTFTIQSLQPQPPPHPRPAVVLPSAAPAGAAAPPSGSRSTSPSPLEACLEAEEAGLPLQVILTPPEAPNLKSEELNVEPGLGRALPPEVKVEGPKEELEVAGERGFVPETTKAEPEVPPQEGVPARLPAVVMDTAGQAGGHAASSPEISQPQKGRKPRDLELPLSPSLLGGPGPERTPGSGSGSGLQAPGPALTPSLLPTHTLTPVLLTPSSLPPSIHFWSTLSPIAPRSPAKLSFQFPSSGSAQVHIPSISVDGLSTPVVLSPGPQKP
Procedure, shortened: as §1

GABPA = molecular target: T3, GABPA (Homo sapiens, UniProt Q06546 1-454)
T3 sequence: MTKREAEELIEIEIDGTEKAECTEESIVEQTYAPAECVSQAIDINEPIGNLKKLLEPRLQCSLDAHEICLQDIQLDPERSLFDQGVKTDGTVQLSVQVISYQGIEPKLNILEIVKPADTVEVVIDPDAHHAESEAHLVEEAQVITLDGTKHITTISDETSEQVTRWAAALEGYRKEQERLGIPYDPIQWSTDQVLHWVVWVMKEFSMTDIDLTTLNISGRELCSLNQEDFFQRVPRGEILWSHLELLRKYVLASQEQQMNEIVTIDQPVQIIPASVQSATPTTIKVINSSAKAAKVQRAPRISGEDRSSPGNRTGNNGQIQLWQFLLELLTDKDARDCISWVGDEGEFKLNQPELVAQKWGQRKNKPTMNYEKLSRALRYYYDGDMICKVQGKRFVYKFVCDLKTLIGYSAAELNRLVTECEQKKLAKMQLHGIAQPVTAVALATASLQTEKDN
Procedure, shortened: as §1

ERG = molecular target: T4, ERG (Homo sapiens, UniProt P11308 1-479)
T4 sequence: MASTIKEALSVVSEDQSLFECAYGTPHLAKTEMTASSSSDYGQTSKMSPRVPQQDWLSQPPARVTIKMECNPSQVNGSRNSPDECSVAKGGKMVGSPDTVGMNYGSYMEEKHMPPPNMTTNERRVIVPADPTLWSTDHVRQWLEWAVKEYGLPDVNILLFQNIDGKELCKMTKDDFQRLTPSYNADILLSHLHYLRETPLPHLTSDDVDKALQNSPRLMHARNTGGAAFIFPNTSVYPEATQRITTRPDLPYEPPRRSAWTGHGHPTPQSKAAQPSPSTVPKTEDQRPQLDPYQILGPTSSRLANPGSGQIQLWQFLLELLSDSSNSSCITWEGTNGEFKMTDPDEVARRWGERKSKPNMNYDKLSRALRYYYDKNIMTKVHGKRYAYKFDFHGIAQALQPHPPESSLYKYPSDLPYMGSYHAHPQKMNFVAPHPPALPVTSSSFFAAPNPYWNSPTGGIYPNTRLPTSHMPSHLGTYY
Procedure, shortened: as §1

ELF1 = ELF1 (Homo sapiens, UniProt P32519 1-619)
Chain of ELF1 (P32519 whole entry): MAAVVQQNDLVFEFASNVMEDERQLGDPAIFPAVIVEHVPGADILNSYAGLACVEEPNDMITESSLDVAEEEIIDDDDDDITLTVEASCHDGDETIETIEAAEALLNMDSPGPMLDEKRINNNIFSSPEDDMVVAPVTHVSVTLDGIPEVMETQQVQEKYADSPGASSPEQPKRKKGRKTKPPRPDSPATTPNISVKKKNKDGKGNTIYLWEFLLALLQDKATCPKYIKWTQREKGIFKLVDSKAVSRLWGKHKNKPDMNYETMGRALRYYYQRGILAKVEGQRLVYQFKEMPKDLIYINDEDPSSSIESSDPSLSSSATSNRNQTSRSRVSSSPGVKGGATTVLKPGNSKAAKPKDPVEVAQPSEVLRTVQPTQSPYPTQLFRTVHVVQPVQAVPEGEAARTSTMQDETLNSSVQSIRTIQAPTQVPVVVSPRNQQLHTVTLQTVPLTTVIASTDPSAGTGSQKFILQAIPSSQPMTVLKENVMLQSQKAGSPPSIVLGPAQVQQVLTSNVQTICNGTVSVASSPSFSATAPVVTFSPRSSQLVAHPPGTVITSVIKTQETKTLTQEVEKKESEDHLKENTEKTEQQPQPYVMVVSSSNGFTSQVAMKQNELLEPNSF
Procedure, shortened: as §1

EHF = molecular target: T5, EHF (Homo sapiens, UniProt Q9NZC4 1-300)
T5 sequence: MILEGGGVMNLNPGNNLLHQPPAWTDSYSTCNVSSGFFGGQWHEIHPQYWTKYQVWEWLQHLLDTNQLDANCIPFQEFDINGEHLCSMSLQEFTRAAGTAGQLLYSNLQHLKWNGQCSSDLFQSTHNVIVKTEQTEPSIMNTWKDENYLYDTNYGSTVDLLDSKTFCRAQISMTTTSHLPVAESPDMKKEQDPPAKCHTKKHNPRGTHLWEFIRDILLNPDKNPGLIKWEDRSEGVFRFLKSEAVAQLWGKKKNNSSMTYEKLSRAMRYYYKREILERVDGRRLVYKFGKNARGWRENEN
Procedure, shortened: as §1

SPI1 = SPI1 (Homo sapiens, UniProt P17947 1-270)
Procedure, shortened: as §1

SPIB = SPIB (Homo sapiens, UniProt Q01892 1-262)
Chain of SPIB (Q01892 whole entry): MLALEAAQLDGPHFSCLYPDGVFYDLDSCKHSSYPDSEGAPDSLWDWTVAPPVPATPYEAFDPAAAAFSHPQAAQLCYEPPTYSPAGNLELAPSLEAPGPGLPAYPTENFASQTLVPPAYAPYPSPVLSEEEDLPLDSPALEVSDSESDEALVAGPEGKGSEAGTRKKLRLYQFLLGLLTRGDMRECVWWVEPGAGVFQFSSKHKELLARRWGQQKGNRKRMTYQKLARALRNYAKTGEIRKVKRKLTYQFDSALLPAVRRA
Procedure, shortened: as §1

ELK3 = molecular target: T6, ELK3 (Homo sapiens, UniProt P41970 1-407)
T6 sequence: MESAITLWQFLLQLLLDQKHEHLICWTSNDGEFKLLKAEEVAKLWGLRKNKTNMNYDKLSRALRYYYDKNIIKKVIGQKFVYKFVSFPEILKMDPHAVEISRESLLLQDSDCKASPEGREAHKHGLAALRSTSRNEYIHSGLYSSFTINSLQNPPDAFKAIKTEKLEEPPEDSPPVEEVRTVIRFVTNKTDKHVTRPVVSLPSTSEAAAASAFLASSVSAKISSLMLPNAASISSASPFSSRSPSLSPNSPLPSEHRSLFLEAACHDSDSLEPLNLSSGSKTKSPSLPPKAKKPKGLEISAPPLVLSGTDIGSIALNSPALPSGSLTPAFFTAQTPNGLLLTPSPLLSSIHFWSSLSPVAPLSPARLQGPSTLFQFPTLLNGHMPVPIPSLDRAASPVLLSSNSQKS
Procedure, shortened: as §1

ETV5 = ETV5 (Homo sapiens, UniProt P41161 1-510)
Chain of ETV5 (P41161 whole entry): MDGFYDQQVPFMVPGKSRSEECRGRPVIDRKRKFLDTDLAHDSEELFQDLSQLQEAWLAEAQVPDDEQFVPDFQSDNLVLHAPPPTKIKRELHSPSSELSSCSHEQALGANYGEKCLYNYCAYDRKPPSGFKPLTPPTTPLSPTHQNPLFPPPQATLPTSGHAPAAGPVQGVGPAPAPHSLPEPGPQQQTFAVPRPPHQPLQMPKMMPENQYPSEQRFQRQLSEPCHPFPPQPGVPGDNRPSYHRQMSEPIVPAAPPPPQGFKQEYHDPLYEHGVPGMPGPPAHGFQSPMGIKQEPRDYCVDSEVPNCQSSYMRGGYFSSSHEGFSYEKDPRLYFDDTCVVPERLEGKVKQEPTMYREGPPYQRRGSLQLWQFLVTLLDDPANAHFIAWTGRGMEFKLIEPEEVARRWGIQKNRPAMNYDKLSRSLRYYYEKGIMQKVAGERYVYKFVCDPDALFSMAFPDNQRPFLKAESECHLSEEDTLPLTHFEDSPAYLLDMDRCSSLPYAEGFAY
Procedure, shortened: as §1

Sequence: CCCCCC
- binding signal (FLI1): 1.03 fold enrichment (6-mer frequency, TF over GST control)
- binding signal (ELK1): 1.04 fold enrichment (6-mer frequency, TF over GST control)
- binding signal (GABPA): 1.08 fold enrichment (6-mer frequency, TF over GST control)
- binding signal (ERG): 1.07 fold enrichment (6-mer frequency, TF over GST control)
- binding signal (ELF1): 1.08 fold enrichment (6-mer frequency, TF over GST control)
- binding signal (EHF): 1.06 fold enrichment (6-mer frequency, TF over GST control)
- binding signal (SPI1): 1.07 fold enrichment (6-mer frequency, TF over GST control)
- binding signal (SPIB): 1.1 fold enrichment (6-mer frequency, TF over GST control)
- binding signal (ELK3): 1.12 fold enrichment (6-mer frequency, TF over GST control)
- binding signal (ETV5): 1.09 fold enrichment (6-mer frequency, TF over GST control)
